# AMA1 RON2 block: AMA1-RON2 (P. falciparum) interaction inhibition. Potency, µM (highest dose often 58.2 µM), without a hit: at the top dose activity change, negative = inhibition, usual class: inhibitors. AlphaScreen AMA1-biotinylated RON2 peptide binding. AID 720542. 0.2% of 360,000 active;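 also: potency is read from the fitted curve at half-maximal effect; 0% = vehicle wells and -100% = peptide control; nearly all actives have a fitted effect of over 45% in size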
#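 AMA1 (3D7) with his tag at 25 nM final met compounds first, then biotinylated RON2 peptide at 25 nM; detection used donor plus acceptor beads, 10 µg/mL apiece, read by AlphaScreen after 30 min at room temperature.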
# CHX counter: counter-screen hit for Shiga toxin inhibitors, cycloheximide. max response, %. 12% of 300,000 active. cell reporter, cycloheximide protein synthesis inhibition counterscreen; in the data active = max response mostly above about 13%, no sharp cut-off; inactive = mostly below about 14%; also: read at 38.3 µM for the half of the compounds with a filed dose; 0% is about no effect
# Pf growth 96h: P. falciparum growth inhibition at 96 hour, primary screen for plastid delayed-death inhibitors; P. falciparum luciferase reporter growth, 96 h; Potency, µM (highest dose often 28.7 µM), for the others: at the highest dose activity change, negative = inhibition, usual class: inhibitors; 6.9% of 320,000 active; also: potency is read from the fitted curve at half-maximal effect; % is scaled to controls: 0 for no effect and ±100 for the full control effect
#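 Plates of compound plus infected erythrocytes (2% hematocrit, 0.05% parasitemia final) incubate 96 hours, 37 C, 5% CO2. Detection reagent added; reduced luminescence from the parasites' luciferase reporter flags inhibition.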
# Pf growth 48h: P. falciparum growth inhibition at 48 hours (one generation) | Potency, µM (highest dose often 28.7 µM), without a hit: top-dose activity change, negative = inhibition, hits mostly inhibitors | AID 504832 | P. falciparum luciferase growth in erythrocytes, 48 h | 5.9% of 310,000 active; also: potency is read from the fitted curve at half-maximal effect; % is scaled to controls: 0 for no effect and ±100 for the full control effect
#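 Compounds are pin-transferred into medium, infected erythrocytes (2% hematocrit, 0.1% parasitemia final) are added, and plates sit one parasite generation at 37 C in 5% CO2. Detection reagent is then added and luminescence measured.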
# Shiga inhibitor: inhibitors of Shiga toxin in Vero cells | Vero cells, Shiga toxin protein synthesis inhibition reporter | inhibition, % at 38.7 µM | 9.2% of 290,000 active | AID 2315; in the data active = inhibition mostly above about 28%, no sharp cut-off; inactive = mostly below about 43%; also: 0% is about no effect
# SARS PLP yeast: inhibitors of SARS-CoV papain-like protease in yeast; S. cerevisiae expressing SARS-CoV PLpro, growth rescue; Potency, µM (doses to about 32.9 µM), for the others: at the highest dose activity, positive = growth rescue, most hits filed as activators; 0.19% of 330,000 active; calls by dose curve; also: potency is read from the fitted curve at half-maximal effect; 0% is about no effect; nearly all actives have a fitted effect of over 55% in size
# Active calls of the source: *; ? = inconclusive; . = not tested or not shown; ! = not confirmed by another sample; [ ] = dose if it differs, or a comment. This is a sample that favours compounds with a hit; in the whole collection about 19% have one here. Unless noted, calls follow the shape of the dose curve; as a rule, active = well fitted curve in the direction sought with a large enough effect; inconclusive = small, poorly fitted or top-dose-only effect, or another doubt; inactive = no such curve, though single readings can be large; an effect the other way counts as inactive or inconclusive.
SMILES,AMA1 RON2 block,CHX counter,Pf growth 96h,Pf growth 48h,Shiga inhibitor,SARS PLP yeast
OC1(c2cccc(C(F)(F)F)c2)CCN(c2ccc(-c3ccccc3)nn2)CC1,-2%,38*,3.7µM*,118%,67*,-4%
COc1cc(CC(=O)OCC(=O)NCc2ccco2)cc(OC)c1OC,-1%,.,.,.,.,0%
CCOC(=O)c1sc(NC(=S)NC(=O)CC(C)C)cc1C,17%,43*,68%,-4%,49*,2%
Cc1ccc(SCC(=O)Nc2nnc(C(C)(C)C)s2)cc1,-6%,0,44%,-15%,.,1%
O=C(CCN1C(=O)c2ccccc2C1=O)Nc1ccc(-c2nc3ccccc3s2)cc1,35%,33*,1.3µM*,40%,110*,24%
O=S(=O)(c1ccc2c(c1)C(=NO)c1cc(S(=O)(=O)N3CCCCC3)ccc1-2)N1CCCCC1,7%,6,?,8.3µM*,-12,15%
COc1ccc(NC(=O)Nc2ccc(F)cc2F)c(C)c1,-5%,35*,?,.,20,-4%
O=C(Nc1ccc2ncccc2c1)Nc1ccc2ncccc2c1,-9%,19*,?,?,47*,-2%
CC12CCC(C(=O)Nc3nccs3)(OC1=O)C2(C)C (centres undefined),19%,13,-5%,4%,-10,-1%
Cn1cccc1-c1nc2ccccc2[nH]1,?,31*,187%,138%,88*,-2%
CCc1cccc(OCC2Cn3c(nc4c3c(=O)[nH]c(=O)n4C)O2)c1 (centres undefined),5%,-2,12µM*,5%,-4,1%
CN(C)C(CNC(=O)c1ccc(S(=O)(=O)Nc2ccccc2F)cc1)c1ccco1 (centres undefined),39%[11.6 µM],.,?,?,.,1%
COc1ccc(C(=O)Nc2ccc3[nH]ccc3c2)cc1,-13%,.,.,.,.,.
O=C(Nc1ccccc1)c1cn(CCBr)cn1,12%,.,.,.,.,.
O=C(Nc1ccc(NC(=O)c2cccs2)c(Cl)c1)c1cccs1,-12%,43*,?,-13%,50*,-2%
CCOC(=O)C1(Cc2cccc(Cl)c2)CCCN(C(=O)c2cc(CC)on2)C1 (centres undefined),18%,43*,-4%,?,62*,6%
COc1ccc(NS(=O)(=O)c2cn(C)cn2)cc1Cl,0%,7,?,33%,-7,0%
O=C(Nc1ccccc1Br)C1CCCN1S(=O)(=O)c1cccc2nsnc12 (centres undefined),-8%,-1,?,-2%,13,-6%
O=C(CO)N/N=C/c1ccccc1F,-1%,-1,35%,-8%,-18,8%
Cc1ccc(C2=NCCn3c2c2ccc(C(F)(F)F)cc2[n+]3[O-])cc1,-4%,.,?,10µM*,.,1%
COc1ccc(OC)c(NC(=O)Cc2nn(C)c(=O)c3ccccc23)c1,-23%,-4,5%,10%,13,16%
COc1cc(-c2ccccc2)[nH]c(=S)n1,107%,.,7.4µM*,35%,.,10%
Cc1cc(C)cc(-n2nnc(C(=O)NCc3ccccc3)c2N)c1,42%,7,?,13µM*,1,-1%
O=C(COC(=O)c1cc(=O)[nH]c2ccccc12)Nc1ccccc1F,-5%,.,.,.,.,-10%
Cc1[nH]c(C)c(S(=O)(=O)NCCc2ccc(S(N)(=O)=O)cc2)c1C(=O)N1CCCC1,26%,-10,?,10%,-3,0%
SMILES,AMA1 RON2 block,CHX counter,Pf growth 96h,Pf growth 48h,Shiga inhibitor,SARS PLP yeast
O=C(NCC1CCN(c2ccc(S(=O)(=O)N3CCOCC3)cc2)CC1)c1cccc(Cl)c1,-4%,-3,12µM*,.,-12,3%
O=C(CN1C(=O)C2C3c4ccccc4C(c4ccccc43)C2C1=O)Nc1ccccc1C(=O)O (centres undefined),3%[11.6 µM],5,?,-26%,12,5%
CCn1c(C)nc2cc(NC(=O)Nc3cccc(C(C)=O)c3)ccc21,3%,21*,-5%,-8%[0.00184 µM],46,9%
CCOC(=O)[C@]12CCC=C1N(Cc1ccccc1)C(=O)[C@H](CC(=O)NCCCCc1ccccc1)C2,-8%,.,.,.,.,.
Cc1cc(C)n(CC(O)COc2ccccc2)n1 (centres undefined),1%,-1,0%,?,-21,3%
Cc1ccc(NC(=O)CSc2nnc(-c3ccc(S(=O)(=O)N4CCCC4)cc3)o2)cc1C,36%,-7,28%,?,-19,11%
C/C(Nc1ccc(Cl)c(Cl)c1)=C1/CCOC1=O,0%,.,.,.,.,.
COc1cc(CNc2ncnc3ccc(-c4c(C)noc4C)cc23)cc(OC)c1OC,.,-4,.,.,3,.
CCCC1C(=O)Nc2ccccc2N1C(=O)c1ccc(C(C)(C)C)cc1 (centres undefined),9%,2,9.3µM*,?,17,-9%
O=C(O)c1ccc(-c2nc(-c3ccc(Cl)cc3)cs2)cc1,-2%,32*,358%,210%,81*,-4%
COc1cccc(C(=O)COC(=O)C2CC3CCCC(C2)C3=O)c1 (centres undefined),0%,.,26%,-9%,.,-2%
Cc1ccc2c(c1)OC(c1ccc3c(c1)OCCO3)CC2=O (centres undefined),-10%,29*,208%,124%,67*,1%
Cc1c(C)n2c(SCC(=O)Nc3ccc4c(c3)OCCO4)nnc2[nH]c1=O,-12%,.,?,9.3µM*,.,4%
c1ccc(-c2nc(-c3ccncc3)no2)cc1,-6%,70*,9%,43%,148*,.
COc1ccc(N2CCN(C(=S)NC(C)c3ccccc3)CC2)cc1 (centres undefined),-14%,6,16%,?,1,1%
Cc1ccccc1NC(=O)NC(N)=O,10%,5,-4%,15%,14,3%
COCCN1C=C(C(=O)OC)C(c2ccc(Cl)cc2)C(C(=O)OC)=C1,46%,-2,0%,10µM*,-5,-2%
C#CCOCCOCCOCCNc1nc(N2CCN(C(=O)Cn3cc(CC(C)O)nn3)CC2)nc(N2CCN(C(=O)[C@H](C)n3cc(CCCN=C(N)N)nn3)CC2)n1 (some centres undefined),-6%,-7,12µM*,-2%,-15,-19%
Cc1c(OC(C)C(=O)NCc2ccccn2)ccc2c3c(c(=O)oc12)CCC3 (centres undefined),31%,-1,?,?,-4,6%
O=C(N/N=C/c1ccc(N2CCCCC2)o1)C(O)(c1ccccc1)c1ccccc1,.,1,?,13µM*,-4,6%
Cc1cccc(-c2noc(-c3ccno3)n2)c1,16%,40*,17%,21%,91*,-1%

# Screening results deposited in PubChem BioAssay by National Center for Advancing Translational Sciences (NCATS).
